Six molecules from PubChem BioAssay (Tox21) can be followed below.

Assay [1] can be described thus: qHTS assay for small molecule agonists of the p53 signaling pathway (AID 651631; calls by dose curve; further: nearly all actives have a fitted effect of over 15% in size; further: potency means the concentration at half of the fitted maximal effect). In short, it runs like this:
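HCT-116 p53RE-bla reporter line, 16 h compound treatment at 37 °C, then fluorescence after 2 h with B/G FRET substrate.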
A general note: qHTS replaces the single test concentration by a dilution series.

A short description of assay [2]: qHTS assay for small molecules that induce genotoxicity in human embryonic kidney cells expressing luciferase-tagged ATAD5 (AID 651632). Further: nearly all actives have a fitted effect of over 15% in size. Summed up:
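Luminescence read-out: after 16 hr compound exposure at 37C, ATAD5-luciferase HEK293T cells received Amplite, 30 min RT, then CCD imaging. A rise in signal marks genotoxic stress.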

Assay [3] in a line: qHTS assay for small molecule agonists of the p53 signaling pathway - cell viability (AID 651633; calls by dose curve; further: nearly all actives have a fitted effect of over 30% in size; further: potency means the concentration at half of the fitted maximal effect). In short, it runs like this:
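p53RE-bla cells, seeded at 4,000 per well and rested 5 h at 37 C/5% CO2, received compounds in DMSO for 16 h at 37 C. CellTiter-Glo was then added, and luminescence was read after 30 min at room temperature to gauge cytotoxicity.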

Assay [4] in a line: qHTS assay for small molecules that induce genotoxicity in human embryonic kidney cells expressing luciferase-tagged ATAD5 - cell viability (AID 651634; calls by dose curve; further: nearly all actives have a fitted effect of over 25% in size). Summed up:
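HEK293T ATAD5-luc cells, 2,000/well; compound 15.5 hr, 37C/5% CO2; CellTiter-Fluor 30 min, 37C; fluorescence read.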

Assay [5] in a line: qHTS assay for small molecule disruptors of the mitochondrial membrane potential - cell viability (AID 720634; calls by dose curve;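 further: human HepG2 liver cancer cells; nearly all actives have a fitted effect of over 20% in size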). In short, it runs like this: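 Luminescence from CellTiter-Glo (ATP content) gave viability in HepG2 cells, read in the same wells as the MMP dye assay after 1 hr compound exposure at 37 C.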
Assay [6] is described as follows: qHTS assay for small molecule disruptors of the mitochondrial membrane potential (AID 720635). Further: potency means the concentration at half of the fitted maximal effect. Summed up:
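HepG2 cells (2,000/well) attached overnight at 37C, then took compound for 1 hr at 37C, 5% CO2. Mito-MPS dye was added for 30 min; fluorescence was read at 490/535 nm (monomers) and 540/590 nm (aggregates).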

A short description of assay [7]: qHTS assay to test for compound auto fluorescence at 590 nm (red) in HepG2 cells (AID 720674). In short, it runs like this:
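Rose Bengal sodium served as the red fluorophore standard. HepG2 monolayers (overnight attachment, MEM with 10% FBS) were exposed to test compounds for 1 hr at 37 C and read at Ex 540/Em 590 nm.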

A short description of assay [8]: qHTS assay to test for compound auto fluorescence at 460 nm (blue) in HEK293 cells (AID 720678). Summed up:
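Auto fluorescence in the blue band was quantified as triamterene equivalency. HEK293 cells were seeded at 2,000/well, dosed after a 4-5 hr attachment, and kept overnight at 37C before the 405/460 nm reading.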

A short description of assay [9]: qHTS assay to test for compound auto fluorescence at 590 nm (red) in HEK293 cells (AID 720679). Summed up:
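Autofluorescence equivalency to Rose Bengal sodium, 540/590nm, in HEK293 cells exposed overnight to 23 nL compound per well.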

The nature of assay [10]: qHTS assay to test for compound auto fluorescence at 535 nm (green) in HEK293 cells (AID 720680).
Assay [11] can be described thus: qHTS assay to test for compound auto fluorescence at 460 nm (blue) in HEK293 cell free culture (AID 720681). In short, it runs like this:
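Test compounds were pinned into cell-free culture medium (DMEM with 10% FBS) and fluorescence was read directly at Ex/Em 405/460 nm. Signals were expressed as fluorescence equivalents of triamterene, with DMSO vehicle as control.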

The nature of assay [12]: qHTS assay to test for compound auto fluorescence at 535 nm (green) in HEK293 cell free culture (AID 720682). Summed up:
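Steps: dispense DMEM/10% FBS into empty wells; pin in compound or DMSO; measure fluorescence at 485/535 nm. Values are fluorescein equivalents.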

Assay [13] can be described thus: qHTS assay to test for compound auto fluorescence at 590 nm (red) in HEK293 cell free culture (AID 720683). Summed up:
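Tox21 10K library compounds were pinned into cell-free DMEM with 10% FBS and fluorescence was read at excitation 540 nm. Activity is expressed as Rose Bengal sodium equivalency.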

Assay [14] is described as follows: qHTS assay to test for compound auto fluorescence at 590 nm (red) in HepG2 cell free culture (AID 720684). In short, it runs like this: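 Readout: intrinsic compound fluorescence at 590 nm emission after 540 nm excitation, scaled to Rose Bengal sodium. Matrix was cell-free MEM with 10% FBS; DMSO vehicle wells served as control.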
The nature of assay [15]: qHTS assay to test for compound auto fluorescence at 460 nm (blue) in HepG2 cell free culture (AID 720685). In short, it runs like this:
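Cell-free plates of MEM plus 10% FBS received 23 nL compound or DMSO vehicle; blue-channel (405/460 nm) intensity scored against triamterene as reference fluorophore.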

Assay [16] is described as follows: qHTS assay to test for compound auto fluorescence at 535 nm (green) in HepG2 cell free culture (AID 720686).
Assay [17] in a line: qHTS assay to test for compound auto fluorescence at 460 nm (blue) in HepG2 cells (AID 720687). Summed up:
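Cells (2,000/well in MEM with 10% FBS) attached overnight at 37 C, then were exposed to compound or DMSO for 1 hr at 37 C, 5% CO2. Fluorescence read at Ex/Em 405/460 nm, expressed as triamterene-equivalent signal.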

A short description of assay [18]: qHTS assay to test for compound auto fluorescence at 535 nm (green) in HepG2 cells (AID 720675).
For assay [19], the target named is Glucocorticoid receptor (Homo sapiens) (UniProt P04150). The experiment in a line: qHTS assay to identify small molecule agonists of the glucocorticoid receptor (GR) signaling pathway (AID 720691; active means well fitted activation curve with a large enough effect in the signal ratio in the repeat runs, not every such curve was filed as active; the % refers to the signal ratio). The note with it: GR-bla HeLa, beta-lactamase reporter ratio, 18 h; activation: at 62.4 µM (top of the series). Summed up:
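HeLa GR-bla reporter line; cells pre-incubated 4 h, compound in DMSO 18 h at 37 C; LiveBLAzer B/G FRET substrate 2 h RT; fluorescence intensity read-out.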

Assay [20] has the same target. The experiment in a line: qHTS assay to identify small molecule antagonists of the glucocorticoid receptor (GR) signaling pathway (AID 720692; active means well fitted inhibition curve with a large enough effect in the signal ratio in the repeat runs, not every such curve was filed as active; the % refers to the signal ratio; further: potency means the concentration at half of the fitted maximal effect). In short, it runs like this: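 Read-out: beta-lactamase FRET substrate fluorescence, 2 h at room temperature, in HeLa cells stably carrying a GRE-driven bla reporter. Compounds were co-incubated with 5 nM dexamethasone agonist (final) for 18 h at 37 C.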

Where “and” joins values, the source holds several entries; their conditions need not be identical. Equal entries are not always repeated. Unmarked numbers belong to inactive results. Results filed as inconclusive are left out. Calls of active or inactive are those of the source. Unless noted, the call rests on the fitted dose curve; in most records, active means well fitted curve in the direction sought with a large enough effect in the repeat runs; inconclusive means weak or mixed curves; inactive means no such curve, though single readings can be large; an effect the other way counts as inactive or inconclusive.

Sequence of Glucocorticoid receptor (Homo sapiens) (P04150 whole entry, looked up): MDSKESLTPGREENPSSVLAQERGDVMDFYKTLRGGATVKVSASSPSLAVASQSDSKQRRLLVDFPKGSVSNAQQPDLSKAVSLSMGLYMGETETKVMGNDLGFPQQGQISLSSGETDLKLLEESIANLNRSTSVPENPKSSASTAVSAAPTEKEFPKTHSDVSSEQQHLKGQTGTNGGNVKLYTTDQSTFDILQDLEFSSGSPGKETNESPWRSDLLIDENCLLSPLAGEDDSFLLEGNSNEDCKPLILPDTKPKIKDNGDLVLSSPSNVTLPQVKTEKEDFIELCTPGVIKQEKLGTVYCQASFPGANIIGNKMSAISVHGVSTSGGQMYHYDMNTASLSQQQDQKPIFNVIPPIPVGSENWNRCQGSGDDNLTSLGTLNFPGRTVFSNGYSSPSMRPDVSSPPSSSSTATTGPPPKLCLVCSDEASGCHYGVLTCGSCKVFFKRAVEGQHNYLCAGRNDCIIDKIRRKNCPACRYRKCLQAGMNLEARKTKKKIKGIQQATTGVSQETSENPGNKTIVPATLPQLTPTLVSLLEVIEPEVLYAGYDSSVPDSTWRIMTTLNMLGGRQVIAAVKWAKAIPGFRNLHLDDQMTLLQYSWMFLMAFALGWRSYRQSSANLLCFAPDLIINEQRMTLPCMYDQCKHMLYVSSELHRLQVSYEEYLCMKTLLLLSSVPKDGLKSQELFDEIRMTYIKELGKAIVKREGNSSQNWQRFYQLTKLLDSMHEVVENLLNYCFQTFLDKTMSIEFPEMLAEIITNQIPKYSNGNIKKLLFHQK

For `Cc1c(C)c2c(c(C)c1O)CCC(C)(COc1ccc(CC3SC(=O)NC3=O)cc1)O2` (stereo unspecified), the Potency in [1] is 29.8 µM (active) and 54.5 µM (active); in [3], 29.8 µM (active) and 61.1 µM (active); in assay [6] it was 9.44 µM (active) and 10.9 µM (active). Besides, the Potency entry in assay [2], in assay [4], in assay [5], in [7], in assay [8] and in assay [9] was “inactive” in each case. For the same molecule, the Potency entry in [11], in assay [13], in assay [14], in assay [15], in assay [16] and in [17] was “inactive” in each case. In addition, the result in [10] and in [12] was inactive.
Take `CC(C)=CCOc1ccc(/C=C/C(=O)c2ccc(OCC=C(C)C)cc2OCC(=O)O)cc1`: the Potency in assay [1] was 13.3 µM (active); in assay [3], 10.6 µM (active); in assay [6], 23.7 µM (active); in [20], 7.56 µM (active). Further, the Potency result in [2], in assay [4], in [5], in assay [7], in assay [18] and in assay [8] was “inactive” throughout. In addition, the Potency result in assay [9], in [11], in assay [13], in assay [14], in [15] and in [16] was “inactive” throughout. The Potency result in assay [17] and in assay [19] was “inactive” each time. The result in assay [10] and in assay [12] was inactive.
Regarding `NC(=O)CC[C@@H]1NC(=O)[C@H](Cc2ccccc2)NC(=O)[C@H](Cc2ccc(O)cc2)NC(=O)CCSSC[C@@H](C(=O)N2CCC[C@H]2C(=O)N[C@@H](CCCN=C(N)N)C(=O)NCC(N)=O)NC(=O)[C@H](CC(N)=O)NC1=O`, the Potency result in assay [1], in assay [2], in assay [3], in assay [4], in assay [5] and in assay [6] was “inactive” in each case. The Potency result in [7], in assay [18], in assay [8], in [9], in assay [11] and in [13] was “inactive” each time. Also, the Potency result in assay [15] and in [17] was “inactive” each time. For the same molecule, the molecule was called inactive in assay [10] and in assay [12].
Consider `COc1cc(-c2ccc(N=C=O)c(OC)c2)ccc1N=C=O`, for which the Potency entry in assay [1], in assay [2], in assay [3], in assay [4], in [5] and in [7] was “inactive” in each case. For the same molecule, the Potency entry in [18], in assay [8], in assay [9], in assay [11], in [13] and in [14] was “inactive” throughout. For the same molecule, the Potency entry in assay [15] and in assay [17] was “inactive” in each case. The molecule was called inactive in assay [10].
As for `O=C(O)c1c(Cl)cccc1Cl`, the Potency entry in assay [1], in [2], in assay [3], in assay [4], in assay [5] and in assay [7] was “inactive” throughout. Further, the Potency result in assay [18], in assay [8], in assay [9], in assay [11], in assay [13] and in assay [14] was “inactive” throughout. The Potency entry in assay [15], in assay [16] and in assay [17] was “inactive” in each case. In [10], the molecule was called inactive.
Take `O=C1c2ccccc2Cc2ccccc21`: the Potency result in assay [1], in [2], in assay [3], in [4], in [5] and in assay [7] was “inactive” throughout. The Potency result in [18], in [8], in [9], in assay [13], in assay [14] and in assay [15] was “inactive” in each case. Moreover, the Potency result in assay [16] and in [17] was “inactive” in each case. The Potency in [6] was 12.3 µM (active). The molecule was classed as inactive in [10] and in assay [12].
